Measured values as given in PubChem BioAssay AID2535 (National Center for Advancing Translational Sciences (NCATS), 2010).
Active and inactive are the calls of the source. The call rests on the fitted dose curve; in most records, active means well fitted curve in the direction sought with a large enough effect; inconclusive means small, poorly fitted or top-dose-only effect, or effect the other way, or another doubt; inactive means no such curve, though single readings can be large or run the other way.

molecular target: Pyruvate kinase PKLR (Homo sapiens) (UniProt P30613); experiment: Secondary Concentration-Response Assay for Activators of Human Liver Pyruvate Kinase: for Probe SAR; conditions: purified hPK-L, ATP production, Kinase-Glo luminescence; series mostly up to 58.3 µM; activity change, positive = activation: at the top concentration;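 further: 0% = uninhibited enzyme wells on each plate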
Procedure, shortened: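 Luciferase-coupled luminescence (Kinase-Glo) reports ATP made by 0.1 nM hPK-L from 0.5 mM PEP (at Km) and 0.1 mM ADP (about 10-fold below Km); pH 7.2 imidazole buffer, 1 h room temperature, in concentration-response format.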

Chain of Pyruvate kinase PKLR (Homo sapiens) (P30613 whole entry, looked up): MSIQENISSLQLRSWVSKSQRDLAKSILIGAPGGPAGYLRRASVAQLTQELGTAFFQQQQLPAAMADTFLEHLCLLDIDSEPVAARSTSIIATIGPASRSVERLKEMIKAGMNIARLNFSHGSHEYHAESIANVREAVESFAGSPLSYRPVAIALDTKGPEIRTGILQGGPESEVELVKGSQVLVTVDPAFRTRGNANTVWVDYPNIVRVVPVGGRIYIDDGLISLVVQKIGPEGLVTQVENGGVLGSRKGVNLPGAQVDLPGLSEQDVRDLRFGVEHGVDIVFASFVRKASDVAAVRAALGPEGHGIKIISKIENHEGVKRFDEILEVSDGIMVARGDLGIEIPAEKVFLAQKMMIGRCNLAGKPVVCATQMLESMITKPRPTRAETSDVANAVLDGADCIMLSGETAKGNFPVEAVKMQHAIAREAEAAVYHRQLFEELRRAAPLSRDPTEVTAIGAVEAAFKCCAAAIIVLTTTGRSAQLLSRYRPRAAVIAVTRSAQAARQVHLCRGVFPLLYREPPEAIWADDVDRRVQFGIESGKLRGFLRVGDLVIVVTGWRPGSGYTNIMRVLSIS

Activity change, positive = activation, inactive:
Cc1cc(C)n2c(Nc3ccccc3)c(-c3ccc(C)o3)nc2n1 7%
Cc1ccc(-c2nc3cnccn3c2Nc2ccc(C(C)C)cc2)o1 -0.25%
CC(=O)N1CCCc2cc(S(=O)(=O)Nc3ccc(C)c(C)c3)ccc21 -5.11%
Cc1ccc(NS(=O)(=O)c2cc3c(cc2Cl)NC(=O)C3)cc1C 8.55%
Cc1ccc(C)c(OC2=NS(=O)(=O)c3ccccc32)c1 -1.9%
CC(C)Nc1cccc(S(=O)(=O)N2CCCN(S(=O)(=O)c3ccc4c(c3)OCCO4)CC2)c1 8.24%
O=C1CCc2cc(S(=O)(=O)Nc3cccc(Cl)c3)ccc2N1 3.94%
Cc1ccc(NS(=O)(=O)c2ccc3c(c2)NC(=O)CO3)cc1C 15.7%
Cc1ccc(NS(=O)(=O)c2ccc3c(c2)CCC(=O)N3)cc1C 7.77%
O=C1c2ccccc2C(=O)N1Cc1ccccn1 2.21%
CCCCN1C(=O)c2ccccc2C1=O 0.342%
Cc1ccc(Cl)cc1NS(=O)(=O)c1cc2c(cc1F)NC(=O)CC2 -12.6%
Cc1ccc(Nc2c(-c3ccc(C)s3)nc3cccc(C)n23)cc1 6.05%
O=C1CCc2cc(S(=O)(=O)Nc3ccc4c(c3)OCCO4)ccc2N1 8.86%
Cc1cccc(OC2=NS(=O)(=O)c3ccccc32)c1 2.27%
Cc1ccc(Nc2c(-c3ccc(C)o3)nc3ccccn23)cc1 0.661%
Cc1ccc(Nc2c(-c3ccc(C)o3)nc3cccc(C)n23)cc1 4.33%
O=C1c2ccccc2C(=O)N1c1cccc2ccncc12 2.75%
O=C1c2ccccc2C(=O)N1c1ncccc1O 4.65%
Cc1ccc(NS(=O)(=O)c2ccc3c(c2)CCC(=O)N3)cc1 10.7%
O=C1CCc2cc(Cl)c(S(=O)(=O)Nc3ccc(Cl)c(Cl)c3)cc2N1 9.66%
Cc1cc(NS(=O)(=O)c2ccc3c(c2)CCC(=O)N3)ccc1Cl 13.3%
O=C1c2ccccc2C(=O)N1Cc1cccnc1 7.89%
O=C1c2ccccc2C(=O)N1Cc1ccccc1 3.62%
Cc1ccccc1NS(=O)(=O)c1ccc2c(c1)CCC(=O)N2 6.63%
COc1cccc(N2C(=O)c3ccccc3C2=O)n1 6.52%
O=C1c2ccccc2C(=O)N1c1noc2ccccc12 -6.4%
O=C1CCc2cc(S(=O)(=O)Nc3ccccc3-c3ccccc3)ccc2N1 2.85%
O=C1CCc2cc(S(=O)(=O)Nc3ccc(Cl)c(Cl)c3)c(F)cc2N1 17%
CC(=O)Nc1ccc(S(=O)(=O)Nc2ccc(C)c(C)c2)cc1 10%
Cc1ccc(NS(=O)(=O)c2cc3c(cc2F)NC(=O)CC3)cc1Cl 13.8%

outcome, inactive:
Cc1cc2c(s1)c1cnn(Cc3ccccc3F)c(=O)c1n2C
